# Records with an inconclusive call do not appear. Values without a mark were called inactive. Calls of active or inactive are those of the source. Calls come from the whole dose curve; as a rule, active = well fitted inhibition curve with a large enough effect; inconclusive = small, poorly fitted or top-dose-only effect; inactive = no such curve, though single readings can be large or run the other way.
# Assay: Primary qHTS for small molecule stabilizers of the endoplasmic reticulum resident proteome: Secreted ER Calcium Modulated Protein (SERCaMP) assay (AID 1508630)
# Settings: SH-SY5Y GLuc-SERCaMP (Gaussia luciferase released on ER calcium loss) secretion, thapsigargin, luminescence; series mostly up to 38.4 µM
# Excerpt: Assay Provider: Brandon K. Harvey Ph.D.
# National Institute on Drug Abuse, National Institutes of Health, Baltimore, MD
# Endoplasmic reticulum (ER) dysregulation is associated with human pathologies including neurodegenerative, cardiovascular, muscular, and diabetic conditions. Maintenance of ER calcium is critical for functions of the ER and its depletion can lead to loss of ER resident proteins, in a process termed exodosis. Therapeutic compounds capable of attenuating the redistribution of ER proteins under pathological conditions may slow or stop disease progression. To identify such compounds, we performed a quantitative high-throughput screen (qHTS) using the SERCaMP assay, which monitors secretion of ER resident proteins triggered by calcium depletion.
# SERCaMP was initially developed as a reporter of ER calcium homeostasis using a Gaussia luciferase with a modified signal peptide and carboxy-terminus (GLuc-SERCaMP), modifications that confer secretion of the reporter in response to ER calcium depletion (Henderson et al., 2014). The assay was used to screen 9,501 compounds, including a collection of drugs approved by the FDA (US), EMA (EU), NHI (Japan), and HC (Canada) regulatory agencies (Huang et al., 2011). Since the SERCaMP reporter reflects the exodosis phenomenon (Trychta et al., 2018a), compounds identified in the screen have the potential to prevent exodosis by different mechanisms such as stabilizing ER calcium or augmenting ERS retrieval.
# 1. Henderson, M.J., Wires, E.S., Trychta, K.A., Richie, C.T., and Harvey, B.K. (2014). SERCaMP: a carboxy-terminal protein modification that enables monitoring of ER calcium homeostasis. Mol Biol Cell 25, 2828-2839.
# 2. Huang, R., Southall, N., Wang, Y., Yasgar, A., Shinn, P., Jadhav, A., Nguyen, D.T., and Austin, C.P. (2011). The NCGC pharmaceutical collection: a comprehensive resource of clinically approved drugs enabling repurposing and chemical genomics. Sci Transl Med 3, 80ps16.
# 3. Trychta, K.A., Back, S., Henderson, M.J., and Harvey, B.K. (2018a). KDEL Receptors Are Differentially Regulated to Maintain the ER Proteome under Calcium Deficiency. Cell Rep 25, 1829-1840 e1826.
# SEQUENCE No. (1, 2, 3, etc.); […] (e.g., Cells, Incubation, Reagent, etc.); VALUE and DESCRIPTION.
# 1; Reagent; 5 uL; 1000 SH-SY5Y cells per wells
# 3; Compound; 23 nL; Control inhibitor / compound library
# 5; Reagent; 100 nM; Thapsigargin
# 7; Reagent; 1 uL; 0.5x coelenterazine
# 8; Detection; Luminescence; ViewLux imaging system
# NOTES (numbers refer to sequence above)
# 1; SH-SY5Y human neuroblastoma cells stably expressing GLuc-SERCaMP (SH-SY5Y-GLuc-ASARTDL) cells were seeded in 1,536 well white tissue culture treated plates (Corning, Cat# 7464) in DMEM-high glucose-sodium pyruvate (ThermoFisher Scientific, Cat #10569) supplemented with 10% bovine growth serum (Hyclone), 10 U/ml penicillin (Gibco), 10 ug/ml streptomycin (Gibco), and 20 mM HEPES.
# 2; Assay plates were incubated for 5 hour at 37C in a humidified incubator containing 5% CO2.
# 3; qHTS libraries (23 nl, final concentrations of 1.53 uM, 7.67 uM, 38.3 uM) or controls (neutral control: DMSO, positive control: dantrolene) were added using a Kalypsis pin-tool Robotic System equipped with 1536 pinheads.
# 4; Cells were then incubated for 16 hours at 37C, 5% CO2.
# 5; Thapsigargin was added at 100 nM to deplete ER calcium stores.
# 6; Cells were incubated for 4 hour (37 °C, 5% CO2)
# 7; Gaussia luciferase in the medium was measured by adding 1 ul of 0.5x coelenterazine (final concentration 0.07x) prepared in Gaussia Luciferase Glow Assay Buffer (Pierce), without addition of the Cell Lysis Buffer Reagent.
# 8; Luminescence was measured using a ViewLux […] CCD imaging system (Perkin Elmer) equipped with clear filters. […] The same controls were also used for the calculation of the Z' factor, a measure of assay quality control, as previously described (Zhang et al., 1999). […]
# % is set by controls: 0 for no effect and ±100 for the full control effect.
Compound,outcome,"activity change, negative = inhibition"
Cn1c(=O)c2c(ncn2CCO)n(C)c1=O,inactive,
Cc1[nH]c(C)c(Cl)c(=O)c1Cl,inactive,
O=C(O)Cc1ccc(CCNS(=O)(=O)c2ccc(Cl)cc2)cc1,inactive,
O=C(CCBr)N1CCN(C(=O)CCBr)CC1,inactive,
CC(=O)Nc1cccc(O)c1,inactive,
O=C(NCC(O)CO)c1c(I)c(C(=O)NCC(O)CO)c(I)c(N(CCO)C(=O)CO)c1I (stereo not given),inactive,
O=C(O)c1ccccc1C(=O)Nc1ccc(S(=O)(=O)Nc2nccs2)cc1,inactive,
O=C(Cn1ccnc1[N+](=O)[O-])NCCO,inactive,
COC(=O)c1ccccc1C(=O)c1ccc(OCCN2CCCCC2)cc1,inactive,
COc1ccc2cc(CCC(C)=O)ccc2c1,inactive,
CC1(C)[C@@H](OC(=O)CCC(=O)O)CC[C@]2(C)[C@H]3C(=O)C=C4[C@@H]5C[C@@](C)(C(=O)O)CC[C@]5(C)CC[C@@]4(C)[C@]3(C)CC[C@@H]12,inactive,
COc1cc(O)cc(O)c1,inactive,
Nc1ccc(C(=O)Oc2ccccc2)c(O)c1,inactive,
OC[C@@H](O)[C@@H](O)[C@H](O)[C@H](O)CO,inactive,
COc1ccccc1Oc1c(NS(=O)(=O)c2ccc(C(C)(C)C)cc2)nc(-c2ncccn2)nc1OCCO,inactive,
CC(C)=CCC[C@@](C)(O)[C@H]1CC=C(C)CC1,inactive,
CC(C)CCCC(C)CCCC(C)CCCCC(C)CCCC(C)CCCC(C)C (stereo not given),inactive,
COCC(=O)Nc1c(I)c(C(=O)NCC(O)CO)c(I)c(C(=O)N(C)CC(O)CO)c1I (stereo not given),inactive,
CCCCCCCCCCCCCCCCC(C(=O)O)C(O)(CC(=O)O)C(=O)O (stereo not given),inactive,
C=CCN1C[C@H](C(=O)N(CCCN(C)C)C(=O)NCC)C[C@@H]2c3cccc4[nH]cc(c34)C[C@H]21,inactive,

Compound,outcome,"activity change, negative = inhibition"
CC(=O)Nc1ccccc1,inactive,
C[C@@H](c1ncncc1F)C(O)(Cn1cncn1)c1ccc(F)cc1F (stereo not given in full),inactive,
COc1ccc(-c2cc(=O)c3c(O)cc(O[C@@H]4O[C@H](CO[C@@H]5O[C@@H](C)[C@H](O)[C@@H](O)[C@H]5O)[C@@H](O)[C@H](O)[C@H]4O)cc3o2)cc1O,inactive,
O=C(c1ccccc1)C(O)c1ccccc1 (stereo not given),inactive,
Cc1ccc(S(=O)(=O)NC(=O)NC2CCCCCCC2)cc1,inactive,
CCOC(=O)[C@H](CCc1ccccc1)N[C@@H](C)C(=O)N1CCC[C@H]1C(=O)O,inactive,
CCCOC(=O)c1ccc(N)cc1,inactive,
CCCCCCCC(=O)OCC(O)CO (stereo not given),inactive,
O=C1c2ccccc2C(=O)C1c1ccc(Br)cc1,inactive,
CCN1CC(CCN2CCOCC2)C(c2ccccc2)(c2ccccc2)C1=O (stereo not given),inactive,
CCOc1ccc(C(=O)OCCN(CC)CC)cc1,inactive,
NNC(=O)CP(=O)(c1ccccc1)c1ccccc1,inactive,
C=CCOc1ccccc1OCC(O)CNC(C)C (stereo not given),inactive,
OCc1ccc(Cl)cc1Cl,inactive,
C=CCSCC1Nc2cc(Cl)c(S(N)(=O)=O)cc2S(=O)(=O)N1 (stereo not given),inactive,
CC(C)C[C@@H](N)C(=O)O,inactive,
CN1C[C@@H]2C[C@H]1CN2c1cc2c(cc1F)c(=O)c(C(=O)O)cn2C1CC1,inactive,
C/C(=C(\CCO)SS/C(CCO)=C(\C)N(C=O)Cc1cnc(C)nc1N)N(C=O)Cc1cnc(C)nc1N,inactive,
CCCCCCCCCCOc1cc2c(=O)c(C(=O)OCC)c[nH]c2cc1OCC,,2.46% [at 3.88 µM]
O=C(NCCCN1CCOCC1)c1ccc(Cl)cc1,inactive,
